Source: PubChem BioAssay AID2551 (National Center for Advancing Translational Sciences (NCATS), 2010)
The campaign covered roughly 310,000 compounds. About 17,000 (5.5%) were called active. Inconclusive results (about 11%) are left out. The entries come from a sample that favours actives as a whole. Values without a mark were called inactive. Calls follow the shape of the dose curve; as a rule, active = well fitted inhibition curve with a large enough effect; inconclusive = small, poorly fitted or top-dose-only effect, or effect the other way; inactive = no such curve, though single readings can be large or run the other way.

What follows are molecules tested against Nuclear receptor ROR-gamma (Mus musculus) (UniProt P51450) (assay: qHTS for inhibitors of ROR gamma transcriptional activity). Settings: Drosophila S2 Gal4-RORgamma UAS-luciferase reporter, 20 h; series mostly up to 53.6 µM; activity change, negative = inhibition: at the top concentration.
Chain of Nuclear receptor ROR-gamma (Mus musculus) (P51450 whole entry, looked up, the tested form may be a part): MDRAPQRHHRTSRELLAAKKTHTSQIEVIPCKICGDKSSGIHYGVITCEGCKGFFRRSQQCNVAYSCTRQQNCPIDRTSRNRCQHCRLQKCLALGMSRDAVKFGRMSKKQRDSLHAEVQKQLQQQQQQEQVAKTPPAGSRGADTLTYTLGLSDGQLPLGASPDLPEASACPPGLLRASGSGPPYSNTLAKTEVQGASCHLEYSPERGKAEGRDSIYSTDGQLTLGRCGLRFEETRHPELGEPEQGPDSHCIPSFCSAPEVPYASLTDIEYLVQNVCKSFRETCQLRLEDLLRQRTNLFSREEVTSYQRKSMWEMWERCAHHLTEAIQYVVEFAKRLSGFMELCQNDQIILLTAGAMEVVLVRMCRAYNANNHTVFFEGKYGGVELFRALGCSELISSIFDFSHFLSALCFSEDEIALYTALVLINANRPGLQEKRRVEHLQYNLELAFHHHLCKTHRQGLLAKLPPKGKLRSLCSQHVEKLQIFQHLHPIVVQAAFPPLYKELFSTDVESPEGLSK
Description: NIH Molecular Libraries Probe Production Network [MLPCN] NIH Chemical Genomics Center [NCGC] MLPCN Grant: R03 DA026211-01 Assay Provider: Dan Littman, New York University Assay Overview: The retinoic acid-related orphan receptor (ROR) gamma is a transcription factor that has a central role in the differentiation of Th17 cells, a subset of T helper cells that secrete the inflammatory cytokines IL-17, IL-17F, and IL-22. Th17 cells have been implicated in graft versus host disease, autoimmune disease and asthma. ROR gamma is induced in naive T helper cells in the presence of TGF-beta combined with IL-6, IL-21, or IL-23, and thereafter directs the expression of the Th17 lineage cytokines. To study the mechanism of action of ROR gamma, an insect cell-based assay was screened. This Drosophila Schneider cell line was stably transfected with two vectors: a gene expressing a fusion of the Gal4 DNA binding domain and ROR gamma transactivation domain under the control of the metallothionine promoter and a Photinus luciferase reporter regulated by the Gal4 binding site enhancer, UAS. […] Small molecule inhibitors of ROR gamma activity are detected by a decrease in luciferase reporter activity.
Assay Protocol Summary: For screening, 600 cells in 4 uL/well were dispensed into white solid 1536-well plates (Grenier) using a solenoid-based dispenser. Following transfer of 23 nL compound or DMSO vehicle by a pin tool, the plates were incubated 1 hr at ambient temperature, and 1 uL/well copper sulfate (700 uM final concentration) was added. The plates were centrifuged 15 s at 1000 RPM and incubated 20 hr at ambient temperature. After addition of 1.5 uL Photinus luciferase detection reagent, the plates were incubated 10 min at ambient temperature and then read by an ViewLux (Perkin Elmer) to detect luminescence. Keywords: NIH Roadmap, MLPCN, MLI, MLSMR, qHTS, NCGC, qHTS, nuclear hormone receptor, retinoic acid-related orphan receptor, ROR gamma
% is scaled to controls: 0 for no effect and ±100 for the full control effect; potency is read from the fitted curve at half-maximal effect.
Also: nearly all actives have a fitted effect of over 60% in size.

SMILES	activity change, negative = inhibition	Potency
CCn1c(SCC(=O)NNC(=O)c2ccc(OC)cc2)nnc1C(C)C	-32.5%	–
CC(=O)N1c2ccc(S(=O)(=O)N3CCC(C(=O)NC4CCCC(C)C4C)CC3)cc2CC1C (stereo not drawn)	-1.35%	–
CCOC(=O)C1(Cc2ccccc2C)CCCN(C(=O)CN2C(=O)CSC2=O)C1 (stereo not drawn)	0%	–
Cc1ccc(NC(=O)C/C(N)=N/O)cc1Cl	15.1%	–
Cc1ccc(-n2c(SCC(=O)N3c4ccccc4Sc4ccccc43)nnc2-c2ccncc2)cc1	7.55%	–
Cc1ccc(-c2nc(CSCC(=O)NC3CCN(Cc4ccccc4)CC3)c(C)o2)cc1	-2.39%	–
CN(C)CCCNC(=S)N1CCN(c2nc(-c3ccccc3)cs2)CC1	-22.1%	–
COc1ccc(/C=C(/CC(=O)Nc2ccc(C)cc2)c2nc3ccccc3s2)cc1	33.7%	–
O=C(COC(=O)c1ccccc1)Nc1ccccc1Sc1ccccc1	-2.28%	–
CCOC(=O)CCNC(=O)N1CCCC(C(=O)c2ccccc2SC)C1 (stereo not drawn)	25.3%	–
Cc1cc(C)n(CCC(=O)N2CCN(S(=O)(=O)c3ccc(C)c(C)c3)CC2)n1	-23.4%	–
Cc1cc(C)nc(NC2=NCC(=O)N2c2ccc(Cl)cc2)n1	–	0.224 µM (active)
Cn1c(Cc2cccs2)nnc1SCC(=O)Nc1ccccc1	1.98%	–
COc1cc(SC)ccc1C(=O)N(Cc1ccccc1)c1ccccc1	0.287%	–
Cc1ccc2[nH]c(C)c(CCNC(=O)NC3CCCCC3)c2c1	25.9%	–
CN(C)C(=O)CCC(=O)N1CCCCC1C(=O)Nc1ccc(Oc2ccccc2F)cc1 (stereo not drawn)	21.8%	–
COc1cc2cc(CN(CCN3CCCC3)C(=O)Nc3ccccc3Cl)c(=O)[nH]c2cc1OC	-28.4%	–
COc1ccc(/C=C2\SC(=O)N(CCC(=O)NCCCn3ccnc3)C2=O)cc1	-6.56%	–
COc1ccc(N(Cc2ccc(N(C)C)cc2)C(=O)c2ccc(S(C)(=O)=O)cc2)cc1	1.79%	–
CC(Sc1nnc(COc2ccccc2)n1-c1ccccc1)C(=O)O (stereo not drawn)	-6.73%	–
COc1ccc(CSc2nnnn2-c2ccc(O)cc2)cc1F	7.32%	–
CC(C)[C@H](NC(=O)N1CC(=O)Nc2ccccc21)C(=O)N[C@@H](Cc1c[nH]c2ccccc12)C(=O)O	8.13%	–

SMILES	activity change, negative = inhibition	Potency
Cc1nc(-c2ccccc2)sc1C(=O)/C=C/N(C)C	1.56%	–
CC1CC(C)CN(CCCNC(=O)c2csc3c2CCCCC3)C1 (stereo not drawn)	-3.43%	–
O=C(NCc1ccc(F)cc1)C1CCN(C(=O)Nc2ccc(F)cc2)CC1	12.7%	–
NC(=O)C1CCCN(CC(=O)N2CCN(c3ccccc3)CC2)C1 (stereo not drawn)	10%	–
CS(=O)(=O)Nc1ccccc1N=C(c1ccccc1)c1ccccc1	-31.1% [at 1.91 µM]	–
CCn1c(=S)sc2c(=O)n(CC(=O)Nc3ccc(OC)cc3)c(C)nc21	-10.3%	–
CNC(=S)N/N=C/c1ccc(OCc2ccccc2)c(Br)c1	–	1.26 µM (active)
COc1ccc(N(CC(=O)NCC2CCCO2)C(=O)CCC(=O)Nc2nccs2)c(OC)c1 (stereo not drawn)	6.64%	–
COc1ccc(-c2nnc(SCC(=O)NC3CCCCC3)o2)cc1OC	-18.5%	–
OC(c1nc2ccccc2[nH]1)C(O)C(O)C(O)c1nc2ccccc2[nH]1 (stereo not drawn)	20.1%	–
Nc1nc(Nc2ccccc2F)nc(NC2CCCCC2)c1[N+](=O)[O-]	16.6%	–
COc1ccc(C(CNC(=O)COc2ccccc2OC)N2CCCCC2)cc1 (stereo not drawn)	-9.48%	–
Cc1ccc(CN(Cc2cccnc2)C(=S)Nc2cc(Cl)ccc2C)cc1	–	3.16 µM (active)
Cc1cccc(N2CCN(S(=O)(=O)c3ccc(-c4cc(C)no4)s3)CC2C)c1 (stereo not drawn)	2.22%	–
COc1ccc(NS(=O)(=O)c2cccc3nsnc23)cc1Cl	20.8%	–
O=C1CCNCCN1[C@H](CO)Cc1ccccc1	-13.7%	–
CCOC(=O)c1sc2nc(C)[nH]c(=O)c2c1C	18.3%	–
COc1ccc(NC(=O)Nc2cccc3cccnc23)cc1	2.2%	–
COCCNc1nc(N)c([N+](=O)[O-])c(N2CCCCCC2)n1	21.8%	–
Cn1cc(C(=O)NCc2ccccc2F)cn1	0.122%	–
CCCC(=O)N1CCC(CCC(=O)NC2CC2)CC1	-12.6%	–
CN1C(=O)CN2CCc3ccccc3C2c2cc(Cl)ccc21 (stereo not drawn)	15.5%	–

SMILES	activity change, negative = inhibition	Potency
COC(=O)c1ccc(C(=O)Nc2cc(Cl)ccc2Cl)cc1NC(=O)c1ccccc1C	–	11.2 µM (active)
CCc1ccc(NC(=O)Cn2nnc(C(=O)NCc3ccc4c(c3)OCO4)c2N)cc1	-14.2%	–
COc1cccc(C(=O)NNS(=O)(=O)c2ccc(F)cc2)c1	3.67%	–
Cc1ccc(C(=O)Nc2nnc(C3=COCCO3)o2)cc1C	–	0.282 µM (active)
Cc1ccnc(NS(=O)(=O)c2ccc(NC(=O)c3oc4ccccc4c3C)cc2)n1	44.6%	–
COc1ccc(CNC2CCCCC2)cc1	-10.4%	–
O=c1c(-c2ccccc2)coc2cc(O)ccc12	28.4%	–
S=C(Nc1cccc(Cl)c1)Nc1ccc2cn[nH]c2c1	3.96%	–
COCCCNC(=S)N(Cc1ccccc1)Cc1ccc(F)cc1	–	15.8 µM (active)
CCc1ccc(NC(=O)CN2C(=O)COc3ccc(S(=O)(=O)N4CCCC4)cc32)cc1	14.7%	–
CCOc1cc(NC(=S)NCCCOC)c(OCC)cc1NC(=O)c1ccco1	–	20 µM (active)
COc1ccc(C(=O)O/N=C(\N)Cc2ccc(Cl)cc2Cl)cc1OC	–	15.8 µM (active)
COc1ccc(C2c3[nH]c4ccccc4c3C[C@H]3C(=O)N(CC(C)C)CC(=O)N23)c(OC)c1 (stereo partly drawn)	19.1%	–
S=c1[nH]nc(-c2ccco2)n1/N=C/c1ccc(Br)s1	–	11.2 µM (active)
CCCCn1c(=S)[nH]c2cc(S(=O)(=O)N3CCCCC3)ccc21	–	11.2 µM (active)
NS(=O)(=O)c1cccc(NC(=O)CC23CC4CC(CC(Br)(C4)C2)C3)c1	15.7%	–
O=C(NC(=S)N1CCN(Cc2ccccc2)CC1)c1ccccc1	–	1 µM (active)
CC1(C)CC(=O)c2ccc(O)cc2O1	29%	–
O=C(C[C@H]1C(=O)N(c2ccc(F)c(F)c2)C[C@@H]1Cc1ccccc1)Nc1ccccc1	44.7%	–
COc1ccccc1NC(=O)CCSc1nnc(-c2ccc(O)cc2)o1	–	14.1 µM (active)
CC1=C(C(=O)NC2CC(C)(C)Cc3c2cnn3-c2ccc(C)cc2)OCCO1 (stereo not drawn)	32.5%	–
CC(=O)Cc1nsc(NC(=O)c2csc3c2CCCC3)n1	25%	–

SMILES	activity change, negative = inhibition	Potency
COc1cc2c(cc1OC)CN(C(=O)c1cc(S(=O)(=O)N3CCCCC3)ccc1Cl)CC2	26.2%	–
Cc1cc(=O)n2nc(N3CCCC(C(=O)NCc4cccc(Cl)c4)C3)sc2n1 (stereo not drawn)	-0.13%	–
C/C(=N\NC(=O)Cc1ccccc1[N+](=O)[O-])c1cccnc1	26.2%	–
Cc1ccc2nc(-c3ccc(NC(=O)CN(C)S(=O)(=O)c4ccccc4)cc3)sc2c1	–	2 µM (active)
O=C1C=CC(=O)N1c1ccc(N2CCCCC2)cc1	–	5.62 µM (active)
COc1ccc2c(C)c(CCC(=O)NC3CC3)c(=O)oc2c1C	7.24%	–
O=S(=O)(c1cc(Cl)ccc1Cl)N1CCN(Cc2ccco2)CC1	19.3%	–
O=C(CCNC(=O)c1ccc([N+](=O)[O-])cc1)Nc1ccccc1N1CCOCC1	-19.6%	–
Cc1nonc1NC(=O)c1ccccc1Br	-2.61%	–
CSCC[C@H](NC(=O)N1CCn2c1nc1ccccc12)C(=O)NC1CCCCC1	0.349%	–
COc1ccc(Nc2cc(C)nc(-n3nc(C)cc3C)n2)cc1	–	0.501 µM (active)
Cc1ccc(NC(=S)NCCc2ccc(Cl)cc2)c(C)c1	–	2.82 µM (active)
NC(=O)C(=O)N/N=C/c1ccc([N+](=O)[O-])o1	-19.4% [at 10 µM]	–
CN(C)C(=O)c1ccc(NC(=O)c2ccccc2-c2ccccc2)cc1	-1.38%	–
COc1ccccc1CNC(=O)C1CCN(S(=O)(=O)c2ccc3c(c2)OCCO3)CC1	-14.7%	–
COc1ccc(-c2csc(NC(=O)CCCc3cccs3)n2)cc1	22.6%	–
CCOC(=O)C1=C(O)CSC1=Nc1cccc(Cl)c1	-0.427%	–
COc1cccc(NC(=O)CN(C)C(=O)c2ccccc2CCc2ccccc2)c1	30.3%	–
COc1ccc(N2C(=O)CC(Sc3n[nH]c(-c4ccc(C)cc4)n3)C2=O)cc1 (stereo not drawn)	–	20 µM (active)
CC(C)c1ccc(C2C(C(=O)c3ccco3)=C(O)C(=O)N2CC2CCCO2)cc1 (stereo not drawn)	-4.63%	–
Cc1ccc(OCC(=O)NCCCNC(=O)c2cccnc2)cc1C	-1.54%	–
Cc1ccc(NC2=C(Cl)C(=O)OC2OC(=O)c2ccccc2C)cc1 (stereo not drawn)	40.2%	–

SMILES	activity change, negative = inhibition	Potency
CCN(Cc1ccccc1)C(=O)CN1C(=S)NC(C)(C)CC1C (stereo not drawn)	–	11.2 µM (active)
Cc1ccc(C2SCC(=O)N2c2ccccc2)cc1 (stereo not drawn)	-32.8%	–
CCOc1ccc(OCC(=O)Nc2c3c(nn2C(C)(C)C)CS(=O)(=O)C3)cc1	-13.8%	–
CCOc1ccc(-c2noc(CCC(=O)NC3CCCC3)n2)cc1OC	13.1%	–
Cc1ccc(Cn2cc(C(=O)NN)c(=O)c3ccc(F)cc32)cc1	-6.79%	–
O=c1c(-c2cccc(Cl)c2)c[nH]n1-c1ccccc1	35.9%	–
CC(C)CCN1NC2(CCC(C)CC2)NC1=S (stereo not drawn)	–	7.08 µM (active)
CC(=O)Nc1ccc(NC(=S)NC(=O)/C=C/c2ccccc2)cc1	3.47%	–
COC(=O)c1ccc(OC(=O)c2cnccn2)cc1	41.2%	–
CCCCN(CC)C(=O)C1CCCN(S(=O)(=O)c2cccc3nsnc23)C1 (stereo not drawn)	3.5%	–
COc1ccc(CNC(=O)c2c[nH]c3c(OC)cc(OC)cc3c2=O)cc1	8.69%	–
COc1ccc(NC(=O)CN2C(=O)COc3ccc(S(=O)(=O)N4CCOCC4)cc32)c(OC)c1	-9.23%	–
CCc1ccc(CNC(=O)C2CCCN(c3nc4ccccc4o3)C2)cc1 (stereo not drawn)	24.5%	–
COc1cc(C(=O)NCc2nnc(SCC(=O)c3ccc(Cl)cc3)o2)cc(OC)c1OC	–	inactive
COc1cc(NC(=S)NCCSc2ccc(C)cc2)cc(OC)c1	–	7.08 µM (active)
Cc1cc(NC(=O)c2cccc(N3C(=O)CCC3=O)c2)no1	0.145%	–
O=C(N/N=C/c1ccccn1)c1cccc(NC(=O)c2ccc(Cl)cc2)c1	-27.8%	–
COc1ccc(-c2cc(C(F)(F)F)nc(S(C)(=O)=O)n2)cc1OC	–	1.78 µM (active)
Cc1nn(CC(=O)Nc2nc3ccccc3s2)c(C)c1[N+](=O)[O-]	5.91%	–
O=C(C[n+]1cc(Br)cc2ccccc21)c1ccc(F)cc1	19%	–
